Here are results for 5 molecules from PubChem BioAssay.

Broadly, the inhibition is the relative decrease from the control value, in per cent.

The nature of assay [1]: selective SMN2 exon splicing luciferase activators – cell-based, SMN2/SMN1 luciferase reporters (AID 1598; call rule not given here). To be noted: SMN2 vs SMN1 luciferase splicing reporter cells, at 10 µM; SMN1 luciferase ratio: measured here: SMN1 luciferase reporter average; SMN2 luciferase ratio: measured here: SMN2 luciferase reporter average, stronger effect = higher value; SMN2/SMN1 luciferase ratio: stronger effect = higher value. Background: Reporter assays use an easily measured gene product as a stand-in for the process of interest.

Assay [2] in a line: human hepatoma cell viability loss – ATP luminescence, cytotoxicity control for P. falciparum antimalarial project, primary screen (AID 2303).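 Also: 0% = DMSO wells and 100% = digitonin-killed cells.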 The conditions noted are these: HepG2 viability, 24-48 h, at 10 µM, stronger effect = higher value.

Results filed as inconclusive are left out. Activity calls are given as the source filed them.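 The calls were made as follows, unless noted: active = inhibition above 50%; inactive = the rest.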

`NC12CC3CC(CC(C3)C1)C2`: in assay [1], the SMN1 luciferase ratio is 0.84, the SMN2/SMN1 luciferase ratio is 1.22 (active) and the SMN2 luciferase ratio was 1.01. In addition, the inhibition in assay [2] was 31% (inactive).

For the molecule `CCCCCN=C(N)N/N=C/c1c[nH]c2ccc(OC)cc12`, the inhibition in assay [2] is 16% (inactive).

`c1ccc([C@H]2CN3CCSC3=N2)cc1`: the inhibition in assay [2] is 11% (inactive).

With `CCN(CCO)CCCC(C)Nc1ccnc2cc(Cl)ccc12` (stereo not drawn), the inhibition in assay [2] is 3% (inactive).

For `c1ccc(CC2=NCCN2)cc1`, in assay [2], the inhibition was 3% (inactive).
